From PubChem BioAssay (Tox21) come the findings set out here.

Results filed as inconclusive are left out. A call without a number means that no potency is given here. Unmarked numbers belong to inactive results. Active and inactive are the calls of the source. Calls follow the shape of the full dose curve.

This assay is described as follows: p53 small molecule agonists, cell-based qHTS assay with rat liver microsomes (AID 1963578). The settings on record: HCT-116 p53RE-bla, beta-lactamase ratio, 16 h; series mostly up to 66 µM. From the text:
U.S. Tox21 Program National Center for Advancing Translational Sciences [NCATS] Division of Preclinical Innovation [DPI] U.S. Environmental Protection Agency [EPA] National Institutes of Environmental Health Sciences [NIEHS] National Toxicology Program [NTP] U.S. Food and Drug Administration [FDA] Tox21 Assay Overview: p53, a tumor suppressor protein, is activated following cellular insult, including DNA damage and other cellular stresses. The activation of p53 regulates cell fate by inducing DNA repair, cell cycle arrest, apoptosis, or cellular senescence. The activation of p53, therefore, is a good indicator of DNA damage and other cellular stresses. […] The activation of the reporter gene under culture conditions can be detected by fluorescence intensity. This cell line was used to screen the Tox21 10K compound library in the condition of presence of rat liver microsomes and to identify agonists that activate the p53 signaling pathway after in vitro metabolic activation (Ooka et al., Archive of Toxicology 96:1975-1987, 2022).
Tox21 Assay Protocol Summary: The p53RE-bla cells were dispensed at 4,000cells/3ul/well in 1536-well black-clear bottom plates. After the assay plates were incubated at 37 C, 5% CO2 incubator for 5 hours, 23 nL of compounds dissolved in DMSO, positive controls or DMSO only was transferred to the assay plate. Following compound addition, 3 uL of rat liver microsomes (Molecular Toxicology, Boone, NC) at final concentration of 0.5 mg/mL and 1uL of Beta-Nicotinamide adenine dinucleotide 2-phosphate (NADPH) at final concentration of 0.5 mg/mL were transferred to the assay plate. The plates were incubated at 37 C for 16 hours. 1 uL of LiveBLAzer detection mixture was added to each well and the plates were incubated at room temperature in the dark for 2 h.
A general note: Quantitative high-throughput screening tests each substance at several concentrations.
For `[O-][n+]1cccc(/C(Cl)=N/OC[C@@H](O)CN2CCCCC2)c1`, the Potency result was “inactive”.

For `Nc1ccc(S(=O)(=O)NCc2ccccc2)cc1`, the Potency result is “inactive”.

Consider `COc1ccc(-n2nc(CCC(=O)N(C)O)cc2-c2ccc(Cl)cc2)cc1`, for which the Potency entry is “inactive”.

Consider `NC(=O)N(O)[C@@H]1C=C[C@H](Oc2cccc(Oc3ccc(F)cc3)c2)C1`, for which the Potency entry is “inactive”.

For `C[C@@H]1O[C@@H](O[C@@H]2[C@@H](O)[C@H](OCCc3ccc(O)c(O)c3)O[C@H](CO[C@@H]3O[C@H](CO)[C@@H](O)[C@H](O)[C@H]3O)[C@H]2OC(=O)/C=C/c2ccc(O)c(O)c2)[C@H](O)[C@H](O)[C@H]1O`, the Potency result is “inactive”.

Regarding `O=C(O)Cc1sc(-c2ccccc2)nc1-c1ccc(Cl)cc1`, the Potency entry is “inactive”.

On to `CC(=O)CC(=O)OC(C)(C)C`, for which the Potency entry is “inactive”.

With `CC12CCCC=C1C(=O)OC2=O` (stereo not given), the Potency result is “inactive”.

For the compound `Cn1cnc2ncnc(N)c21`, the Potency entry is “inactive”.

In the case of `CCOc1ccccc1O[C@H](c1ccccc1)[C@H]1CNCCO1`, the Potency entry was “inactive”.

As for `Cc1c(C)n(CCN(C)C)c2ccc(C(=O)OCCN(C)C)cc12`, the Potency result was “inactive”.

In the case of `CC(C)c1ccc2sc3ccccc3c(=O)c2c1`, the Potency result is “inactive”.

As for `S=C(SSSSSSC(=S)N1CCCCC1)N1CCCCC1`, the activation was -7.65% [at 13.6 µM].

On to `CCCCC(CC)COC(=O)CC#N` (stereo not given), for which the Potency result was “inactive”.

For the compound `Brc1ccccn1`, the Potency entry is “inactive”.

Consider `Cc1ccc(C(=O)Oc2ccc(C(O)CNC(C)(C)C)cc2OC(=O)c2ccc(C)cc2)cc1` (stereo not given), for which the Potency result was “inactive”.

Take `COc1c(C)c2c(c(O)c1C/C=C(\C)CCC(=O)OCCN1CCOCC1)C(=O)OC2`: the Potency entry was “inactive”.

For the compound `OC(CCN1CCCCC1)(c1ccccc1)c1ccccc1`, the Potency entry is “inactive”.

For `CC/C(=C\C(=N/O)C(N)=O)C(C)[N+](=O)[O-]` (stereo not given), the Potency entry was “inactive”.

In the case of `COC(=O)C(C)(C)C`, the Potency entry is “inactive”.

With `COc1cc(C(=O)NC2CCCNC2)cc(OC)c1OC` (stereo not given), the Potency result was “inactive”.

For `CCC(=O)O[C@]1(C(=O)CCl)[C@@H](C)C[C@H]2[C@@H]3CCC4=CC(=O)C=C[C@]4(C)[C@@]3(F)[C@@H](O)C[C@@]21C`, the Potency entry is “inactive”.

Regarding `CCOC(=O)[C@H](O)[C@@H](O)C(=O)OCC`, the Potency entry was “inactive”.

As to `NS(=O)(=O)c1cc2c(cc1Cl)NC(C(Cl)Cl)NS2(=O)=O` (stereo not given), the Potency entry is “inactive”.

Turning to `OC1(c2ccccc2)CCNCC1`, the Potency entry was “inactive”.

As for `CC(C)Cn1cnc2c(N)nc3ccccc3c21`, the activation was -0.62% [at 13.6 µM].

For the compound `CCCCCCCCCOC(=O)c1ccccc1C(=O)OCCCCCCCCC`, the Potency result was “inactive”.

For `O=C(O)C(Cc1cc(I)c(O)c(I)c1)c1ccccc1` (stereo not given), the Potency result was “inactive”.

On to `CNC(=O)c1c(I)c(NC(=O)CCCCC(=O)Nc2c(I)c(C(=O)O)c(I)c(C(=O)NC)c2I)c(I)c(C(=O)O)c1I`, for which the Potency entry is “inactive”.

With `CC(=O)NCCCCCC(=O)O`, the Potency entry was “inactive”.

On to `CO[Si](CCCNc1ccccc1)(OC)OC`, for which the Potency result is “inactive”.

Regarding `O=C(O)CCC(=O)c1ccc(-c2ccccc2)cc1`, the Potency entry was “inactive”.

Consider `COc1cc2[nH]c(=O)[nH]c(=O)c2cc1OC`, for which the Potency result is “inactive”.

Consider `COCCOC(=O)C1=C(C)NC(C)=C(C(=O)OC/C=C/c2ccccc2)C1c1cccc([N+](=O)[O-])c1` (stereo not given), for which the Potency result is “inactive”.

In the case of `CCC1CO1` (stereo not given), the Potency result was “inactive”.

For the compound `O=C(O)c1ccccc1NCCc1ccccc1`, the Potency entry was “inactive”.

In the case of `CCCC(=O)OC(=O)CCC`, the Potency result is “inactive”.

Regarding `NC(=O)C(c1ccccc1)(c1ccccc1)[C@@H]1CCN(CCc2ccc3c(c2)CCO3)C1`, the Potency result was “inactive”.

For the compound `CN1CCN(C2Cc3ccccc3Sc3ccc(Cl)cc32)CC1` (stereo not given), the Potency result is “inactive”.

In the case of `N=C1C=CC(=C(c2ccc(N)cc2)c2ccc(N)cc2)C=C1`, the Potency entry is “inactive”.
